hgDAF12 agonist: activates the H. glycines DAF-12 receptor ligand-binding domain; HEK293 GAL4-hgDAF12 UAS-luciferase reporter, agonist luminescence; normalized to butyrate control; hit rate 1.8% among 370,000; activation, % at 6.8 µM;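 active = activation above a cutoff set at the mean of all screened compounds plus 3 SD, cut at about 10% in these data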
DAX1 inh-1: blocks DAX1 repression of SF-1 activated StAR promoter; hit rate 1.1% among 370,000; HEK293T StAR-luciferase reporter, SF-1/DAX-1 repression relief; AID 652010; inhibition, % at 6.8 µM;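 active = inhibition above the mean over all tested compounds plus 3 SD, cut at about 3.6% in these data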;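 also: higher inhibition means more luminescence from relief of DAX-1 repression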
hcDAF12 agonist: activates DAF-12 receptor from parasite H. contortus; HEK293 hcDAF-12 lit1-tk-luc reporter, luminescence; 0% DMSO, 100% Δ7-dafachronic acid; activation, % at 6.8 µM; hit rate 1.4% among 370,000; AID 652067;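 active = activation above the mean of all tested compounds plus 3 SD, cut at about 5.5% in these data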
FXN GAA850 act: activators of GAA850 frataxin (FXN) promoter. HEK293 lucGAA850 FXN promoter luciferase reporter, 24 h; percent of 10 µM SAHA response. activation, % at 6 µM. hit rate 0.56% among 360,000. AID 540364;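 active = activation above the average of all compounds screened plus 3 SD, cutoff fixed separately per campaign, cut at about 7.5% in these data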
DAX1 inh-2: NR0B1 (DAX1) inhibition; inhibition, % at 6.75 µM; P51843; hit rate 0.99% among 340,000; HEK293 Gal4-DAX1 luciferase reporter, luminescence;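 active = inhibition above the mean over all tested compounds plus 3 SD, cut at about 4.2% in these data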;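 also: inhibition shows as a rise in luminescence from relieved DAX1 repression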
Target sequence (P51843 207-470 limits assumed): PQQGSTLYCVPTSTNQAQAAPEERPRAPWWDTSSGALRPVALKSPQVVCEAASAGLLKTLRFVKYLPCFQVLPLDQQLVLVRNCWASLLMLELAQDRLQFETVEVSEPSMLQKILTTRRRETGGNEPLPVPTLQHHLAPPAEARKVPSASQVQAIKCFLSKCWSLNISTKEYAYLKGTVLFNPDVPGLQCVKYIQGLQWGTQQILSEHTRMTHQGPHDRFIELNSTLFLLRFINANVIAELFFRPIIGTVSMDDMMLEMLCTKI
ssDAF-12 act: activates DAF-12 receptor from parasite S. stercoralis | HEK293 ssDAF-12/GRIP1 lit1-tk-luc reporter, luminescence; % of 3 µM dafachronic acid response | activation, % at 6.8 µM | hit rate 1% among 370,000;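 active = activation above the mean over all tested compounds plus 3 SD, cut at about 0.9% in these data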
DAX1 inh confirm: confirmation of human DAX1 (NR0B1) inhibitors; shares compounds with DAX1 inh-1; HEK293T StAR-promoter luciferase reporter, SF-1/DAX-1 repression; inhibition, % at 6.8 µM; hit rate 87% among 2,400;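 active = inhibition above the average of every tested compound plus 3 SD, cut at about 3.8% in these data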;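 also: active compounds raise luminescence by relieving repression of the StAR reporter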
Target sequence (P51843 whole entry, looked up): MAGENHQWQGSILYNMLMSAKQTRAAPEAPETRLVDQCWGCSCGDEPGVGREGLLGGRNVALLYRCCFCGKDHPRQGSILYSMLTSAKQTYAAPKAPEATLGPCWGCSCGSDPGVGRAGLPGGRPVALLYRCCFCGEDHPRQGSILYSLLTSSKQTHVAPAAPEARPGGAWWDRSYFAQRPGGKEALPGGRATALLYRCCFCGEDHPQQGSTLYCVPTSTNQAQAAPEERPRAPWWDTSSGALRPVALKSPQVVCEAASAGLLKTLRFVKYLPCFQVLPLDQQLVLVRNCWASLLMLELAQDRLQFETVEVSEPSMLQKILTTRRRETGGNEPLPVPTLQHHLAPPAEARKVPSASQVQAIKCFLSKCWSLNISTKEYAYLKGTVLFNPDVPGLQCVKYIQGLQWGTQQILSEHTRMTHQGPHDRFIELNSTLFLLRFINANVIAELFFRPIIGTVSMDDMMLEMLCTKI
SF1 AF2mut Luc: nonselective inhibitor or artifact in SF-1 mutant DAX1 counter-screen; shares compounds with DAX1 inh-1; hit rate 78% among 2,400; AID 652136; HEK293 StAR-luciferase, SF-1 AF2 mutant, luminescence; inhibition, % at 6.8 µM;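 active = inhibition above the mean of all tested compounds plus 3 SD, cut at about 3% in these data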
Large screens that a line does not name were inactive (follow-up assays come after a bar, where shown). Sampled rows, rich in hits. Any-hit rate of the full collection: about 4.5%.

Nc1ccc2oc(-c3ccccn3)nc2c1	none
Cc1cc(Nc2ccccc2)nn1C(=O)c1ccccc1	none
COc1cccc(N(C)C(=O)[C@@H](C)[C@@H](O)c2ccc(C(C)=O)cc2)c1	none (no result: FXN GAA850 act, DAX1 inh-2)
COc1ccc(NC(=O)c2ccccn2)cc1	none (no result: hgDAF12 agonist, DAX1 inh-1, hcDAF12 agonist, ssDAF-12 act)
CC(C)NC(=O)N[C@H]1CC[C@H](CC(=O)NCc2ccc(Oc3ccccc3)cc2)O[C@@H]1CO	DAX1 inh-1 4.5 (no result: FXN GAA850 act, DAX1 inh-2) | DAX1 inh confirm inactive | SF1 AF2mut Luc inactive
Cc1nc(-c2nc(C(=O)NNS(C)(=O)=O)cs2)cs1	none
COc1ccccc1/C=N/NC(=O)c1ccc(NC(=O)c2ccccc2Br)cc1	none
CN(C(=O)CSc1nc2ccccc2o1)C1CCCCC1	hgDAF12 agonist 13, DAX1 inh-1 9.0 | DAX1 inh confirm 7.2 | SF1 AF2mut Luc 5.9
CC(C)(C)c1ccc(C(=O)NC(=S)N2CCOCC2)cc1	hgDAF12 agonist 13, DAX1 inh-1 7.0 | DAX1 inh confirm 8.8 | SF1 AF2mut Luc 3.4
CC(C)[C@@H](C)/C=C/[C@@H](C)[C@H]1CC[C@@H]2[C@]1(C)CCC1[C@]23C=C[C@]2(C[C@@H](O)CC[C@]12C)N(c1cnccn1)O3 (stereo partly specified)	DAX1 inh-1 4.6 (no result: FXN GAA850 act, DAX1 inh-2) | DAX1 inh confirm inactive | SF1 AF2mut Luc inactive
COc1ccc(-c2ccnc3c(Br)c(C)nn23)cc1	DAX1 inh-1 4.8 | DAX1 inh confirm inactive | SF1 AF2mut Luc inactive
COc1ccccc1OCCCC(=O)Nc1nnc(C2CCCO2)s1 (stereo unspecified)	DAX1 inh-1 6.1 | DAX1 inh confirm 4.2 | SF1 AF2mut Luc 3.7
N#Cc1cc(F)cc(OC[C@@H](O)CN2CCC(C(O)(c3ccccc3)c3ccccc3)CC2)c1	none (no result: FXN GAA850 act, DAX1 inh-2)
COc1ccc2c(c1)CCCN2C(=O)C1CCCN(S(=O)(=O)c2ccc(Br)s2)C1 (stereo unspecified)	none (no result: FXN GAA850 act, DAX1 inh-2)
Cc1ccnc(NC(=O)CCNC(=O)c2ccccc2Cl)c1	DAX1 inh-1 5.0 | DAX1 inh confirm 8.5 | SF1 AF2mut Luc 5.6
COC(=O)[C@]12C[C@H](CC(=O)NCCC(C)C)C(=O)N(Cc3cccc4ccccc34)C1=C[C@H](C1CCCC1)O[C@@H]2C	none (no result: FXN GAA850 act, DAX1 inh-2)
Cn1c(SCC(=O)Nc2ccc3c(c2)n(C)c(=O)n3C)nnc1-c1ccncc1	none
O=C(C1CCC(=O)N(C2CC2)C1)N1CCN(c2cccc(Cl)c2)CC1 (stereo unspecified)	none
CC(Sc1ccccc1F)C(=O)Nc1ccc2c(c1)OCCO2 (stereo unspecified)	DAX1 inh-1 4.9, ssDAF-12 act 0.9 | DAX1 inh confirm 6.5 | SF1 AF2mut Luc 4.0
O=C(Nc1ccc([N+](=O)[O-])cc1Cl)c1cc(Cl)ccc1O	hgDAF12 agonist 12, DAX1 inh-1 6.7 | DAX1 inh confirm inactive | SF1 AF2mut Luc inactive
CC(C)(C)c1cc(NC(=O)c2cccs2)no1	hgDAF12 agonist 11, DAX1 inh-1 11 | DAX1 inh confirm 12 | SF1 AF2mut Luc 7.2
COC(=O)CSc1nc(-c2cccs2)ccc1C#N	hgDAF12 agonist 12, DAX1 inh-1 5.9, hcDAF12 agonist 6.5, ssDAF-12 act 1.8 | DAX1 inh confirm 9.9 | SF1 AF2mut Luc 8.2
Cc1ccc(/C=N\NC(=O)c2ccc3c(c2)OCO3)o1	DAX1 inh-1 5.2 | DAX1 inh confirm inactive | SF1 AF2mut Luc 2.9
O=C(Cc1ccccc1)NCCSCc1ccco1	none
CC(C)Oc1ccc(S(=O)(=O)N2CCCCC2)cc1NC(=O)CN1C(=O)NC(C)(C2CC2)C1=O (stereo unspecified)	DAX1 inh-1 4.7 | DAX1 inh confirm inactive | SF1 AF2mut Luc inactive
O=C(/C=C/[C@H]1O[C@@H](n2ccc(=O)[nH]c2=O)[C@H](O)[C@@H]1O)NCCN1CCCC1	none (no result: FXN GAA850 act, DAX1 inh-2)
COCCN1Cc2cc(C(=O)OC)c3c(c2C1=O)c1cc(F)ccc1n3C(=O)c1ccccc1	none (no result: FXN GAA850 act, DAX1 inh-2)
CC(NCc1ccco1)C(=O)N1CCOCC1 (stereo unspecified)	none (no result: FXN GAA850 act, DAX1 inh-2)
Cc1ccnc(NC(=O)CC(NC(=O)c2ccccc2Cl)c2ccccc2)c1 (stereo unspecified)	hgDAF12 agonist 11, DAX1 inh-1 6.1 | DAX1 inh confirm 7.0 | SF1 AF2mut Luc 7.0
COC(=O)C1CN(Cc2ccccc2)CCS(=O)(=O)N1Cc1cn(Cc2ccccc2Br)nn1 (stereo unspecified)	none (no result: FXN GAA850 act, DAX1 inh-2)
O=C(Nc1ccccc1)C(=O)Nc1ccc2c(c1)N(C(=O)C1CC1)CCC2	hgDAF12 agonist 11, DAX1 inh-1 6.0 | DAX1 inh confirm 4.1 | SF1 AF2mut Luc inactive
CC1Sc2ccc(C(=O)OCc3ccccc3Cl)cc2NC1=O (stereo unspecified)	DAX1 inh-1 6.1 | DAX1 inh confirm 7.3 | SF1 AF2mut Luc 5.9
CC(=O)Nc1cnc(-c2ccc3c(c2)OCO3)cn1	hgDAF12 agonist 12, DAX1 inh-1 4.8 (no result: DAX1 inh-2) | DAX1 inh confirm 9.0 | SF1 AF2mut Luc 5.7
Cc1ccnc(NC(=O)CNC(=O)c2ccccc2Br)c1	DAX1 inh-1 5.0 | DAX1 inh confirm 7.0 | SF1 AF2mut Luc 3.7
Cc1cc(Cl)ccc1OCc1cn2cccnc2n1	hgDAF12 agonist 11, DAX1 inh-1 8.0 | DAX1 inh confirm 8.3 | SF1 AF2mut Luc 4.0
CCN1C(=O)/C(=C/C=C2/SCCN2C)SC1=S	DAX1 inh-1 4.7, hcDAF12 agonist 5.8 | DAX1 inh confirm 11 | SF1 AF2mut Luc 5.6
COC(=O)[C@]12C[C@H](CC(=O)N3CCSCC3)C(=O)N(CCC3=CCCCC3)C1=C[C@H](C(C)(C)C)O[C@@H]2C	none (no result: FXN GAA850 act, DAX1 inh-2)
CC(=O)N1CCN(C(=O)c2cc3c(s2)CCCC3)CC1	DAX1 inh-1 4.6 | DAX1 inh confirm inactive | SF1 AF2mut Luc inactive
Cc1ccc2nc(SCC(=O)Nc3ccc(F)c([N+](=O)[O-])c3)[nH]c2c1	none
COC(=O)C1CN(C2CCCC2)CCS(=O)(=O)N1Cc1ccc(Cl)cc1 (stereo unspecified)	none (no result: FXN GAA850 act, DAX1 inh-2)
COc1ccccc1-c1nc(SCC(=O)N2CCOCC2)n[nH]1	none
COc1ccc(-n2ncc3c(N4CCC(C)CC4)ncnc32)cc1	hgDAF12 agonist 10, DAX1 inh-1 6.6, hcDAF12 agonist 6.5 | DAX1 inh confirm 12 | SF1 AF2mut Luc 4.5
O=[N+]([O-])c1ccccc1S(=O)(=O)Nc1cccc(-c2ccc(N3CCOCC3)nn2)c1	DAX1 inh-1 5.2 | DAX1 inh confirm 7.0 | SF1 AF2mut Luc 5.2

Screens: PubChem BioAssay, The Scripps Research Institute Molecular Screening Center
